Molecules are shown by their SMILES. Several values for one entry are separate records, joined by “and”; a condition that tells them apart may be missing. Equal values may be shown once. About 1,000 (0.32%) of roughly 310,000 compounds were called active. A selection follows. Measured potencies and affinities stand elsewhere. Values without a mark were called inactive. The rule behind the calls is not given here.

A short description of this assay: Inhibition of PhoP regulon, Salmonella typhi GFP reporter cells, confirmation, 4 h (AID 1850).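 Note: 0% = induced wells with vehicle and 100% = uninduced wells.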 The settings on record: Salmonella Typhi PhoP-promoter GFP reporter, fluorescence, at 50 µM, hits give high values.
For `O=C(N/N=C/c1cccc(C(F)(F)F)c1)c1ccccc1O`, the inhibition is 1.04%.
With `O=C(Nc1ccccc1F)Oc1cccc(OC(=O)Nc2ccccc2F)c1` the figure was 5.4%.
The result for `CS(=O)(=O)Nc1ccc(C(=O)Nc2ccc(S(=O)(=O)N3CCCC3)cc2)cc1` reads -7.4%.
`O=C1Nc2ccc(S(=O)(=O)N3CCCC3)c3cccc1c23`: the inhibition is -4.45%.
The result for `CC(=O)c1ccc(N=Nc2ccc(N(C)C)cc2)cc1` reads 6.87%; that for `CCN(CC(=O)NCCN1CCOCC1)S(=O)(=O)c1ccc(F)cc1`, 5.57%; that for `C/C(=N\NC(=O)C(O)c1ccccc1)c1ccc(Cl)s1` (stereo unspecified), -5.86%.
The result for `CN(C)C(=S)NC(=O)c1cccc(Cl)c1` reads -16.5%.
The result for `O=C(Nc1ccc(C(=O)O)cc1)/C(=C\C=C\c1ccccc1)NC(=O)c1cccc(Br)c1` reads 9.6%; that for `Cc1cc(C)n(/N=C/c2ccccc2O)c(=O)c1`, -10.2%.
Take `Cc1cc(C)n(/N=C/c2c[nH]c3ccccc23)c(=O)c1`: the inhibition is 2.25%.
The result for `Cc1cc(C)n(/N=C/c2cccc([N+](=O)[O-])c2)c(=O)c1` reads -0.547%; that for `O=[N+]([O-])c1ccc(O)c(/C=N/n2cnnc2)c1`, 16.7%.
For `C/C1=C\CCC2C(/C=C(\C)CC1)OC(=O)C2CN1CCCCC1` (stereo unspecified), the inhibition was 5.15%.
Consider `CCOc1ccccc1NC(=O)C1CCN(S(=O)(=O)c2cccc3cccnc23)CC1`, for which the inhibition was 14.7%.
With `CCOC(=O)c1nnn(-c2nonc2-n2cccc2)c1CN1CCCCC1` the figure was -6.4%.
Turning to `O=C(O)/C=C/c1ccccc1Oc1ccc(Cl)cc1Cl`, the inhibition was 4.42%.
As for `Nc1cc(C(=O)O)c(Oc2ccc(Cl)cc2Cl)cc1C(=O)O`, the inhibition is -3.01%.
Consider `COc1cc(C)ccc1NC(=O)c1ccc(S(=O)(=O)N2CCOCC2)cc1`, for which the inhibition is -3.12%.
Regarding `c1ccc(C(c2ccccc2)N2CCN(Cc3nc(-c4cnccn4)no3)CC2)cc1`, the inhibition is -8.94%.
For the molecule `O=c1c([N+](=O)[O-])c(N2CCCCCC2)c2ccccc2n1-c1ccccc1`, the inhibition is 4.43%.
Regarding `CCn1cc(C(=O)O)c(=O)c2cc(F)c(N3CCN(S(=O)(=O)c4ccc(NC(=O)OC)cc4)CC3)cc21`, the inhibition is 3.45%.
The result for `CCn1cc(C(=O)O)c(=O)c2cc(F)c(N3CCN(C(=S)NC(=O)c4ccc(OC)cc4)CC3)cc21` reads -3.45%.
The result for `CCn1cc(C(=O)O)c(=O)c2cc(F)c(N3CCN(S(=O)(=O)c4ccc(Br)cc4)CC3)cc21` reads 2.97%.
For `O=C(O)c1cc(CN2CCOCC2)oc1-c1ccccc1`, the inhibition was 2.28%.
Regarding `Cc1ccc(C(=O)C(C)OC(=O)Cn2cnc3c2c(=O)n(C)c(=O)n3C)cc1` (stereo unspecified), the inhibition is 2.25%.
Take `COc1cc(CNc2cccc(C(=O)O)c2)cc(Br)c1OCC(=O)NC(C)(C)C`: the inhibition is -9.24%.
As to `COC(=O)c1cc(CN2CCN(c3ccccc3C)CC2)ccc1O`, the inhibition was -3.53%.
Regarding `Cc1ccc(-c2cc(=O)c3ccccc3[nH]2)cc1`, the inhibition was 10.7%.
Take `COc1ccc(Cc2nc3ccccc3n2CC(=O)N/N=C/c2ccc(C)cc2O)cc1OC`: the inhibition is -7.1%.
With `C/C(=N\NC(=S)NCc1ccccc1)c1ccc(Cl)s1` the figure was 9%; with `Cc1cc(C)n(-c2nncn2/N=C/c2ccccc2F)n1`, -6.07%; with `O=C(Nc1ccccc1C(=O)N1CCOCC1)C1CC(=O)N(C2CCCC2)C1` (stereo unspecified), -0.19%.
As to `COc1ccc([N+](=O)[O-])cc1C(=O)NCCOc1ccc(Cl)cc1`, the inhibition was -0.6%.
The result for `CC(NCC(O)COC1CCC(C(C)(C)C)CC1)c1ccccc1` (stereo unspecified) reads 0.36%; that for `COc1ccc(C2/C=C\CN(Cc3ccncc3)CC(=O)N2Cc2ccc(F)cc2)cc1` (stereo unspecified), -5.33%; that for `COc1ccc(Cl)cc1C(=O)NCC(C)C`, -5.89%.
The result for `O=C(CCC(=O)N1CCCCC1)Nc1nnc(C2CCCCC2)s1` reads 8.14%; that for `CCCN1C(=O)/C(=C/c2cc(C)n(C)c2C)SC1=Nc1ccc(OC)cc1`, 0.64%; that for `CNC(=O)CC1C(=O)N(c2ccc(Cl)cc2)C(=S)N1CCc1ccc(OC)c(OC)c1` (stereo unspecified), -0.64%.
With `O=C(NC1CCCC1)c1ccc(S(=O)(=O)N2CCOCC2)cc1` the figure was -6.82%.
`CCCCSCc1nc2ccccn2c1Br`: the inhibition was 0.1%.
The result for `CCn1cc(C(=O)O)c(=O)c2cc(F)c(N3CCN(S(=O)(=O)c4ccc5c(c4)OCCO5)CC3)cc21` reads 9.21%; that for `CCCOc1ccc(C(=O)NC(=S)N2CCN(c3cc4c(cc3F)c(=O)c(C(=O)O)cn4CC)CC2)cc1`, 15.1%.
With `CCn1cc(C(=O)O)c(=O)c2cnc(N3CCN(C(=S)NC(=O)c4ccc(Br)cc4)CC3)nc21` the figure was 5.97%; with `CCn1cc(C(=O)O)c(=O)c2cc(F)c(N3CCN(C(=S)NC(=O)c4ccc(F)cc4)CC3)cc21`, 9.94%; with `CCn1cc(C(=O)O)c(=O)c2cc(F)c(N3CCN(C(=S)NC(=O)c4ccc(F)c(F)c4)CC3)cc21`, 1.24%.
With `CC(=O)N1CCN(c2cc3c(cc2F)c(=O)c(C(=O)O)cn3C2CC2)CC1` the figure was 0.5%; with `COc1ccc(NC(=O)C2CCCN(S(=O)(=O)c3ccccc3)C2)c(OC)c1` (stereo unspecified), 0.45%.
For `O=C1C2CCCN2C(c2cccnc2)N1c1nccs1` (stereo unspecified), the inhibition was 0.12%.
The result for `CCOc1cc(C(=O)Nc2nnc(S(=O)(=O)N3CCOCC3)s2)cc(OCC)c1OCC` reads -12.6%; that for `CCc1ccc(NC(=O)COC(=O)/C(=C/c2ccccc2OC)c2ccccc2)cc1`, -5.82%.
The result for `CCn1c(C)nnc1SCC(=O)Nc1ccc2c(c1)OCCO2` reads 11.2%; that for `Cc1onc(-c2ccccc2)c1C(=O)N1CCC(CO)(Cc2ccccc2)CC1`, -9.9%.
With `CCC(=O)Nc1ccc2c(c1)nc(CCN1CCCCC1)n2C` the figure was 0.58%.
On to `Nc1ccn([C@@H]2O[C@H](CO)[C@@H](O)[C@@H]2O)c(=O)n1`, for which the inhibition is 1.39% and -1.71%.
The result for `Nc1nc(F)nc2c1ncn2[C@@H]1O[C@H](CO)[C@@H](O)[C@@H]1O` reads -2.76%; that for `Nc1cnn(C2OC(CO)C(O)C2O)c(=O)n1` (stereo unspecified), 2.98%; that for `NC(=O)c1ncn([C@@H]2O[C@H](CO)[C@@H](O)[C@H]2O)c1O`, 4.75%.
The result for `Nc1nc(Cl)nc2c1ncn2[C@@H]1O[C@H](CO)[C@@H](O)[C@H]1O` reads 19.8% and 8.46%; that for `Nc1ccn([C@@H]2O[C@H](CO)[C@@H](O)C2O)c(=O)n1` (stereo partly specified), 6.26%; that for `Cc1ccc(Cn2nnnc2CN2CCC(n3nnc4cc(C)ccc43)CC2)cc1`, -8.85%.
The result for `CCOC(=O)c1ccc(CNC(=O)c2n[nH]c(=O)c3ccccc23)o1` reads -3.19%; that for `O=C(Nc1cccc(-c2nc3ccccc3s2)c1)c1ccc2c(c1)OCO2`, -3.82%; that for `COc1ccc(N=C2SCC(c3ccc([N+](=O)[O-])cc3)=NN2CCO)cc1`, 7.19%.
For `O=C(CN1CCN(S(=O)(=O)c2ccc(Br)cc2)CC1)N/N=C/c1ccco1`, the inhibition was -9.02%.
With `O=C(O)COCC(=O)N1CCN(c2cc(C(F)(F)F)nc3ccccc23)CC1` the figure was 1.72%; with `CC(=O)NCCC(=O)Nc1nc2c(ccc3ccccc32)s1`, 9.9%.
The result for `O=C(N/C(=C/c1ccco1)C(=O)N1CCCCCC1)c1ccccc1` reads 2.51%; that for `O=C1c2ccccc2C(=O)N1CCCc1c[nH]c2ccccc12`, -2.4%; that for `O=C(NCc1cccc(C(F)(F)F)c1)C1CCCN(c2cnccn2)C1` (stereo unspecified), 3.94%.
As for `Cc1ccc2[nH]c3c(N4CCN(Cc5ccccc5)CC4)ncnc3c2c1`, the inhibition is 11.1%.
Consider `Cc1ccc2c(c1)[nH]c1c(N3CCN(Cc4ccccc4)CC3)ncnc12`, for which the inhibition is 6.98%.
Turning to `Cc1ccc(NC(=O)c2ccc3snnc3c2)cc1`, the inhibition was -2.31%.
With `COc1ccccc1N1CCN(C(=O)CN2C(=O)c3ccccc3S2(=O)=O)CC1` the figure was -8.97%.
Turning to `Cc1cc(Nc2ccccc2O)c2ccccc2n1`, the inhibition was 6.66%.
In the case of `Cc1cccc(NC(=S)N(C)C)c1C`, the inhibition is 17.9%.
The result for `Cc1cccc(Nc2nc3ccccc3s2)c1C` reads -1.36%; that for `Cc1cc(Nc2ccccc2)nc2cc(O)ccc12`, 11.4%; that for `O=C(CSC1=NNC(c2ccccn2)S1)Nc1ccc(C(F)(F)F)cc1` (stereo unspecified), 3.27%.
With `Cc1cc(C)c2cc(C(=O)N3CCC(C(=O)c4ccc(F)cc4)CC3)[nH]c2c1`, the inhibition is 2.06%.
With `O=C1c2ccccc2NC(c2ccccc2O)N1O` (stereo unspecified) the figure was -4.51%; with `N/C(=N\N=C/c1ccc(Br)cc1)N/N=C\c1ccc(Br)cc1`, -6.33%; with `O=C(N/N=C\c1ccc(F)cc1)c1ccc(F)cc1`, 23.4%.
Regarding `CC(=O)Nc1ccc2c(c1)nc1n2CCSC1`, the inhibition was 11.9%.
With `Cc1cc(/C=C2\C(=O)NC(=O)N(c3ccc(Cl)cc3)C2=O)c(C)n1-c1cccc(C(=O)O)c1` the figure was -15.1%.
With `Cc1ccc(/C=N/NC(=O)c2nnn(-c3nonc3N)c2CN(C)c2ccccc2)s1` the figure was 0.97%; with `C/C(N=Nc1nc2ccccc2s1)=N\Nc1ccccc1O`, 16.1%; with `Oc1ccccc1N=N/C(=N/Nc1ccccc1O)c1ccccc1`, -5.08%.
With `O=C(Cn1nc(C(F)F)cc1C(F)F)NNC(=S)Nc1ccc(F)cc1`, the inhibition was -9.87%.
The result for `O=C(Cn1nc(C(F)F)cc1C(F)F)NNC(=S)Nc1ccc(Cl)cc1` reads 8.04%.

For orientation: inhibition means the drop in the measured response relative to a control, in per cent.

Values taken from PubChem BioAssay AID1850 (Southern Research Specialized Biocontainment Screening …, 2009).
